# Screening data: PubChem, National Center for Advancing Translational Sciences (NCATS)
# The list is not random: actives were taken first. Their share in the collection is about 18%.
# VDR inhibitor: Inhibitors of the vitamin D receptor (VDR): qHTS. Vitamin D3 receptor (Homo sapiens), P11473. VDR-SRC2-3 peptide fluorescence polarization, 2 h. Potency, µM, for inactives: max response, negative = inhibition, most hits filed as inhibitors. hit rate 0.93% among 400,000
#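 Reagent solutions, kept cold and dark, are dispensed first; compounds are then pinned in at 23 nl, plates briefly spun, and incubated 2 h at ambient temperature. Inhibition of VDR–SRC2-3 peptide binding is read by fluorescence polarization.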
# TDP1 cell CPT: qHTS for Inhibitors of human tyrosyl-DNA phosphodiesterase 1 (TDP1): qHTS in cells in presence of CPT. hit rate 12% among 420,000. Potency, µM (highest dose often 46.2 µM), for the others: at the highest dose activity change, negative = growth inhibition, most hits filed as inhibitors. AID 686979, 2013. chicken DT40 Tdp1-/-;hTDP1 cells + 20 nM CPT, ATP luminescence, 48 h; also: nearly all actives have a fitted effect of over 55% in size
#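 Chicken DT40 Tdp1-/- cells complemented with human TDP1, 400 cells/well, exposed to compounds plus 20 nM camptothecin for at least 48 h at 37 C; viability read as ATP content by CellTiter-Glo luminescence.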
# TDP1 inh: qHTS Assay for Inhibitors of Tyrosyl-DNA Phosphodiesterase (TDP1). Tyrosyl-DNA phosphodiesterase 1 (Homo sapiens), Q9NUW8. recombinant TDP1, AlphaScreen DNA substrate cleavage. Potency, µM (titrated, usually from 130 µM), for the others: at the top dose activity change, negative = inhibition, hits mostly inhibitors. hit rate 0.28% among 350,000. AID 485290, 2010; also: nearly all actives have a fitted effect of over 40% in size
# Target sequence (Q9NUW8 whole entry, looked up): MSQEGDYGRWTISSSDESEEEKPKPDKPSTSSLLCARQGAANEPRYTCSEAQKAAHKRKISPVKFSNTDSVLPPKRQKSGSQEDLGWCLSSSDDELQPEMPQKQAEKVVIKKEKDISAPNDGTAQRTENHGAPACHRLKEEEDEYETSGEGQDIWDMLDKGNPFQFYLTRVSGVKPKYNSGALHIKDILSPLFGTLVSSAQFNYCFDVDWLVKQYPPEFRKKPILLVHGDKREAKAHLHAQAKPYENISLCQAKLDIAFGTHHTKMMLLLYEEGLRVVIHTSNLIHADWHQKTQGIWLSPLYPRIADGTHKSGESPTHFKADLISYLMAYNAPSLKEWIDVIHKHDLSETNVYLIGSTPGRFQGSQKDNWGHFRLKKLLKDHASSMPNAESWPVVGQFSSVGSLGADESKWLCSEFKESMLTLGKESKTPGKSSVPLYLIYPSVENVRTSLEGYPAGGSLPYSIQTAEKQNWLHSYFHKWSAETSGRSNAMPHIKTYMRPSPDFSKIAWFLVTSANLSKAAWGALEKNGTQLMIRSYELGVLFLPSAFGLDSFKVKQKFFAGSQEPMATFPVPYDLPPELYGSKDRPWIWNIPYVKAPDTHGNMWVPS
#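 Here, a 5' biotin and 3' phosphotyrosine-FITC DNA oligonucleotide reports Tdp1 activity: intact substrate bridges AlphaScreen beads, while cleavage leaves a 3' phosphate and drops signal. All incubations at room temperature.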
# KAT2A inh: qHTS Assay for Inhibitors of GCN5L2 | Potency, µM (series often up to 58.9 µM), without a hit: at the highest dose activity change, negative = inhibition, hits mostly inhibitors | GCN5L2 HAT assay, ThioGlo1 CoA-SH fluorescence | Histone acetyltransferase KAT2A (Homo sapiens), Q92830 | hit rate 0.21% among 390,000
#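 Fluorescence readout, Ex340nm/Em540nm: ThioGlo1 (50uM final) reacts with free CoA thiol released as 20nM GCN5L2 acetylates H3(1-25) peptide (75uM) using acetyl-CoA (70uM). Compound and enzyme sat 15 min beforehand; 20 min room-temperature reaction.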
# PLK1 PBD inh: qHTS for Inhibitors of PLK1-PDB (polo-like kinase 1 - polo-box domain): Primary Screen | hit rate 2.8% among 360,000 | Serine/threonine-protein kinase PLK1 (Homo sapiens), P53350 | AID 720504, 2013 | Plk1 PBD binding of FITC phosphopeptide, fluorescence polarization | Potency, µM, for the others: max response, negative = inhibition, actives largely listed as inhibitors; also: series mostly up to about 57 µM; nearly all actives have a fitted effect of over 65% in size
# TDP1 cell noCPT: qHTS for Inhibitors of human tyrosyl-DNA phosphodiesterase 1 (TDP1): qHTS in cells in absence of CPT; DT40 Tdp1-/- hTDP1 cells, no CPT, ATP luminescence, 48 h; Potency, µM (doses to about 46.2 µM), inactives show top-dose activity change, negative = growth inhibition, hits mostly inhibitors; hit rate 15% among 420,000; also: nearly all actives have a fitted effect of over 55% in size
#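 A cellular qHTS used chicken DT40 cells lacking endogenous Tdp1 but carrying stably transfected human TDP1. Compounds were applied without camptothecin, and cell growth kinetics were judged by ATP-dependent luminescence after ≥48 hr.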
# * = called active by the depositor; ? = inconclusive; . = no result shown; [ ] = dose if it differs, or a comment. Calls follow the shape of the dose curve; as a rule, active = well fitted curve in the direction sought with a large enough effect; inconclusive = small, poorly fitted or top-dose-only effect, or another doubt; inactive = no such curve, though single readings can be large; an effect the other way counts as inactive or inconclusive. % is scaled to controls: 0 for no effect and ±100 for the full control effect; potency is read from the fitted curve at half-maximal effect.
SMILES,VDR inhibitor,TDP1 cell CPT,TDP1 inh,KAT2A inh,PLK1 PBD inh,TDP1 cell noCPT
Clc1cccc(-c2nc3c4ccccc4ccn3c2Cc2ccccc2)c1,.,?,.,.,6%,?
COc1cccc(C(=O)Nc2nnc(S(=O)(=O)N3CCCc4ccccc43)s2)c1,4%,?,5%,-1%,.,?
Clc1c(Cl)c(Cl)c2n[nH]nc2c1Cl,-15%,-22%,-1%,-13%,?,?
O=C(CCS(=O)(=O)c1nc(-c2ccc3c(c2)OCO3)cc(C(F)(F)F)n1)Nc1ccccc1F,40µM*,7.3µM*,-3%,-8%,.,8.2µM*
CCc1ccc(CNC(=O)CSCc2cnn(-c3ccccc3)c2-n2cccc2)cc1,6%,?,-8%,-7%,.,?
O=C(CNC(=O)C1COc2ccccc2O1)Nc1ccc(F)c(F)c1 (configuration not stated),-13%,-34%,1%,0%,4%,-12%
CCCCn1nc(NC(=O)c2cccc(Cl)c2)c2cc3ccc(C)cc3nc21,7%,?,-10%,-6%,.,?
CC1=NN(c2ccc(C)cc2C)C(=O)C1C(c1cccc(O)c1)C1C(=O)N(c2ccc(C)cc2C)N=C1C (configuration not stated),?,5%,0%,27%,27µM*,-13%
COc1ccc2nc(Nc3nc(CSc4ccc(C)cc4)cc(=O)[nH]3)nc(C)c2c1,-17%,?,3%,-3%,-3%,18µM*
Cc1ccc(NS(=O)(=O)c2ccc3c(c2)N(C)CCO3)cc1C,.,.,5%,.,.,.
O=C(Nc1ccc(N2CCC(N3CCCCC3)CC2)c(C(=O)O)c1)c1ccccc1,5%,6%,-8%,2%,.,-1%
Cn1cc(CNC2CCN(c3cccc(NC(=O)c4cccnc4)c3)CC2)cn1,.,7%[9.04 µM],.,.,.,-2%
CCN(CCCNC(=O)c1cc(Nc2ccccc2OC)nc2ccccc12)c1cccc(C)c1,-14%,21µM*,0%,-16%,.,7.3µM*
COc1ccc(C2/C=C\CN3CCC[C@H]3C(=O)N2Cc2ccc(F)cc2)cc1 (some centres not stated),-3%,?,0%[56.1 µM],-2%,0%,23µM*
C[C@@]12CC[C@@H]3c4ccc(O)cc4CC[C@H]3[C@H]1C[C@@H](O)[C@H]2O,8%,.,-4%[21 µM],-1%[21.4 µM],.,.
O=C(CCl)N(CCCNC(=O)C(F)(F)F)c1ccc([N+](=O)[O-])cc1,-17%,2.6µM*,1%,-1%,-18%,6.5µM*
CC(C)C(O)(c1ccccc1)C(CN1CCOCC1)c1ccccc1 (configuration not stated),-9%,?,.,-7%,-10%,?
CCCCCc1c(C)nc(Nc2ccc(F)cc2)[nH]c1=O,4%,?,-1%,-25%,-2%,16µM*
COCCNC(=O)C(C)N1c2cccc3cccc(c23)S1(=O)=O (configuration not stated),-1%,-21%,-5%,-3%,?,4%
Cc1[nH]c2ccccc2c1CN1CCC(Cc2ccccc2)CC1,-11%,2.6µM*,6%,3%,-9%,2.6µM*
Cc1cccc(S(=O)(=O)NC(=O)C2(C)CCN2C(=O)c2sccc2C)c1 (configuration not stated),.,-7%,.,.,-6%,-9%
Cc1ccccc1N(CC(=O)NCc1ccccc1)C(=O)CCC(=O)Nc1nccs1,3%,-27%,1%,-5%,-5%,?
CCC(C(=O)NCC1CCCO1)n1nc(C)c2sc3ccccc3c2c1=O (configuration not stated),0%,?,3%,4%,-1%,?
CCCN(Cc1cc2cccc(C)c2[nH]c1=O)C(=O)c1cccc(Cl)c1,0%,?,5%,2%,.,?
CCOc1ccc(NC(=O)Nc2c(C)n(C)n(-c3ccccc3)c2=O)cc1,-5%,-4%,2%[12.3 µM],-22%,1%,2%
SMILES,VDR inhibitor,TDP1 cell CPT,TDP1 inh,KAT2A inh,PLK1 PBD inh,TDP1 cell noCPT
CCN(CC)S(=O)(=O)c1ccc(C(=O)Nc2ccc3c(c2)OCO3)cc1,-3%,3%,3%,-5%,-7%,-30%
Nc1c(C(=O)NC2CCCC2)c2nc3ccccc3nc2n1N,-3%,?,1%,0%,-8%,23µM*
Cc1ccc(S(=O)(=O)N2CCCCC2)cc1NC(=O)CCNC(=O)c1ccc([N+](=O)[O-])cc1,-9%,23µM*,-2%,-3%,-5%,16µM*
CCc1ccccc1Nc1nn2c(=O)c3ccc(C(=O)NC4CCCCC4)cc3nc2s1,1%,10µM*,3%,-7%,.,13µM*
CCOC(=O)c1c(C)oc2c1c(C=NCC1CCCO1)c(O)c1ccccc12 (configuration not stated),-26%,?,-1%,0%,-8%,18µM*
CSc1ccc(/C=C/c2ccc3cccc(O)c3n2)cc1,-6%,16µM*,5%,-10%,-28%,21µM*
CCCCCS(=O)(=O)CCCCCCCCCCn1c(-c2ccc(O)cc2)c(C)c2cc(O)ccc21,.,.,15%,.,.,.
CC(C)Cn1c(=O)c(C(=O)Nc2cnccn2)c(O)c2ccccc21,16%,?,5%,2%,-13%,26µM*
Cc1ccnc(NC(=O)c2c(O)c3ccccc3n(C)c2=O)c1,.,.,2%,2%,.,.
CC(C)C[C@@H](CSc1ccccc1)N1CCN(CCc2ccccc2)CCC1=O,-9%,?,.,-5%,-22%,21µM*
O=C(NCC1(c2ccccc2)CCCC1)c1ccccc1,-2%,15µM*,3%,1%,-3%,12µM*
COc1ccc(-c2nnn3c2nc(N2CCCC(C)C2)c2ccccc23)cc1 (configuration not stated),0%,?,-4%,-8%,.,29µM*
O=C(Cc1ccccc1)NCCSCc1ccc(Cl)cc1,11%,-5%,-8%,4%,-7%,-11%
O=C(CCc1nnc(CCc2c[nH]c3ccccc23)o1)NC1CCC1,?,?,1%,-5%,24µM*,?
O=C(NCC1CCCO1)C(c1cccs1)N(C(=O)c1ccc(-c2ccccc2)[nH]1)C1CCCC1 (configuration not stated),-11%,-27%,-2%,-10%,-8%,?
